CendR NRP1 mod: modulators of CendR peptide binding to NRP-1, primary screen, biochemical, fluorescence polarization, uHTS. Neuropilin-1 (Homo sapiens), O14786. FAM-RPARPAR peptide binding to NRP-1. inhibition, % at 25 µM. 360,000 tested, 0.85% active;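 active = inhibition or corrected inhibition above about 18%, plus a signal ratio from 0.5 to 1.5, limit read from the data, passing the limit was not always enough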
ARNT TACC3 PPI: disruptors of ARNT/TACC3 protein interaction, primary screen, biochemical, AlphaScreen, single concentration | AlphaScreen His-ARNT PAS-B/GST-TACC3 binding, luminescence; TACC3 fragment carries E629A point mutation | inhibition, % at 9.99 µM | 390,000 tested, 0.66% active | AID 623870, 2012;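 active = mean inhibition of replicates at least 50% and at least half of replicates each reaching 50%; inconclusive = half or more replicates reach 50% but mean below 50%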;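 note: 0% = complete ARNT plus TACC3 wells and 100% = ARNT alone without TACC3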
ALR H2O2 inh: inhibitors of human ALR sulfhydryl oxidase, primary screen, biochemical, H2O2 detection, HRP-luminol luminescence, single point; inhibition, % (concentration not given with the values); FAD-linked sulfhydryl oxidase ALR (Homo sapiens), P55789; 290,000 tested, 3.8% active; AID 485317, 2010; purified ALR, DTT oxidation;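 active = mean replicate inhibition above about 79%, with every replicate also reaching it, limit read from the data; inconclusive = only one of the two criteria met; inactive = mean below limit and not every replicate reaching it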
PDI inh: inhibitors of human PDI, primary screen, biochemical, turbidity, single point, plate reader; Protein disulfide-isomerase (Homo sapiens), P07237; PDI insulin aggregation turbidity, A650, 90 min; inhibition, % at 10 µM; 350,000 tested, 0.052% active; AID 588391, 2011;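 active = mean inhibition across replicates of 30% or more, whatever share of single replicates reach that level; inconclusive = mean inhibition below 30% while every single replicate reaches 30%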
Target sequence (P07237 whole entry, looked up): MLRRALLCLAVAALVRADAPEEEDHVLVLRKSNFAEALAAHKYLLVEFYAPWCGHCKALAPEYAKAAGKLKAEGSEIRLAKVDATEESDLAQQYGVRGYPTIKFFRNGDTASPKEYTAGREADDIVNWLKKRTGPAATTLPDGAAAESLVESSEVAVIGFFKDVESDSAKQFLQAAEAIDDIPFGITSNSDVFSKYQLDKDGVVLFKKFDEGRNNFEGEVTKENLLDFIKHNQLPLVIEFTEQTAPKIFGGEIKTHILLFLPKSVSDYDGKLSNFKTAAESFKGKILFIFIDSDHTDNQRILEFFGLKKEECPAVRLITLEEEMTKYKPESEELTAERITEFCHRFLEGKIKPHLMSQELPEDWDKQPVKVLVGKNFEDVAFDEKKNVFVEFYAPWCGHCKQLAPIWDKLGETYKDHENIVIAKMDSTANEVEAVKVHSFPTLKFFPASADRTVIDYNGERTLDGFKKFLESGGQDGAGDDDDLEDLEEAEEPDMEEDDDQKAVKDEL
ERp5 block: inhibitors of ERp5-driven insulin aggregation, primary screen, biochemical, turbidity, absorbance 650 nm, single point; 90 min; inhibition, % at 9.99 µM; 350,000 tested, 0.05% active; Protein disulfide-isomerase A6 (Homo sapiens), Q15084;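 active = mean replicate inhibition above about 25%, with every replicate also reaching it, limit read from the data, passing the limit was not always enough; inconclusive = only one of those two criteria met; inactive = neither criterion met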
PglD DTNB: C. jejuni PglD acetyltransferase inhibitors, primary screen, biochemical, DTNB colorimetric, single point | UDP-N-acetylbacillosamine N-acetyltransferase PglD (Campylobacter jejuni) | purified PglD enzyme, DTNB colorimetric CoA detection | inhibition, % at 12.5 µM | 360,000 tested, 0.098% active; in the data active = inhibition above about 16%, passing the limit was not always enough; inconclusive = no clear call, values can overlap the other calls
An asterisk follows results filed as active; ? = inconclusive; . = no result given; + = active, no number; ! = a repeat was not active. Shown is part of a subset that was picked to be rich in hits.

SMILES	CendR NRP1 mod	ARNT TACC3 PPI	ALR H2O2 inh	PDI inh	ERp5 block	PglD DTNB
C/C(=N\NC(=S)NCCc1ccccc1)c1cccs1	28*	3	-1	10	.	.
COCCN(CCOC)S(=O)(=O)c1ccc(C(=O)Nc2nc(C)c(C(C)=O)s2)cc1	-5	3	100*	16	0	6
Cn1c(SCC(=O)N2c3ccccc3Sc3ccccc32)nc2ccccc21	-7	-1	.	8	14	.
COc1ccnc(CSC(N)=Nc2ccccc2C(F)(F)F)c1	14	26	-3	-3	-1	.
COc1ccc(C2C(C(=O)Nc3ccc(F)cc3)=C(C)Nc3nc(CCCO)nn32)cc1 (stereo unspecified)	20*	-4	.	.	4	4
CCOc1ccc(NC(=O)CSc2nc3c(c(=O)n2C)SC(C)C3)cc1 (stereo unspecified)	24	-6	98*	12	1	6
OC(CN1CCN(Cc2ccccc2)CC1)Cn1c2ccccc2c2ccccc21 (stereo unspecified)	4	10	-5	9	.	.
CCCOC(=O)C(=O)NNc1ccccc1	-4	-2	100*	9	4	.
CC(C)c1ccc(NC2CCCN(C(=O)CC3CCCC3)C2)cc1 (stereo unspecified)	-3	9	79*	0	6	2
CCOC(=O)N1CCN(CC(O)c2ccc3c(c2)CCN3)CC1 (stereo unspecified)	0	3	82*	-3	4	3
CC(=O)Nc1ccc(S(=O)(=O)NCC(=O)OCC(=O)N2CCc3ccccc32)cc1	0	-17	22	-2	.	10
C[C@@H]1CN([C@H](C)CO)C(=O)c2cccc(NC(=O)c3ccncc3)c2O[C@@H]1CN(C)CC1CC1	.	-5	.	.	7	-1
CN(C)c1ccc(NC(=O)CN2CCc3ccccc3C2)cc1	1	0	99*	-3	4	4
COCC(=O)N(C)C[C@H]1Oc2cc(C#Cc3cccnc3)ccc2S(=O)(=O)N([C@H](C)CO)C[C@H]1C	2	+!	.	-3	3	-2
O=C(NCCC(=O)N1CCCC(C(F)(F)F)C1)c1ccc(Br)cc1 (stereo unspecified)	28*	-6	-2	7	1	4
CCCC#Cc1cnc2c(c1)C(=O)N([C@H](C)CO)C[C@H](C)[C@H](CN(C)C(=O)NCCC)O2	.	-5	.	.	-1	-1
C[C@@H]1CN([C@@H](C)CO)C(=O)c2cc(NC(=O)CCCN(C)C)ccc2O[C@@H](C)CCCCO[C@@H]1CN(C)C(=O)Nc1ccccc1	.	-5	.	.	4	-2
Cc1noc(C)c1NC(=O)N[C@@H]1CC[C@H](CC(=O)NCCCN(C)C)O[C@H]1CO	.	-44	.	.	-2	-1
CC(C)C(=O)Nc1ccc2c(c1)C(=O)N(C)[C@@H]1CC[C@@H](CC(=O)NCc3cccc(F)c3)O[C@@H]1CO2	.	-3	.	.	.	3
COCC(=O)Nc1ccc2c(c1)C(=O)N(C)[C@H]1CC[C@@H](CC(=O)NCc3ccccc3F)O[C@H]1CO2	.	-21	.	.	0	0
CCCN(C(=O)Cn1c(C(F)(F)F)nc2ccccc21)C1CCS(=O)(=O)C1 (stereo unspecified)	45*	-2	-11	0	-1	-1
O=C1CCC/C(=N/NC(=O)c2sc3ccccc3c2Cl)C1	130	-3	98*	-1	-4	.
Cc1ccc(C2Cc3cc(O)c(O)cc3CN2)cc1 (stereo unspecified)	3	.	99*	1	0	-1
Cc1ccc(NC(=O)c2cccc(N3C(=O)C4C5C=CC(C5)C4C3=O)c2)cc1C (stereo unspecified)	11	-15	-18	6	20	3
O=C(COC(=O)c1ccc([N+](=O)[O-])o1)Nc1cccc(S(=O)(=O)N2CCCCC2)c1	6	0	.	13	2	4
SMILES	CendR NRP1 mod	ARNT TACC3 PPI	ALR H2O2 inh	PDI inh	ERp5 block	PglD DTNB
CO[C@@H]1CN(C)C(=O)c2cc(NC(C)=O)ccc2OC[C@@H](C)N(Cc2cccnc2)C[C@@H]1C	.	-20	.	.	.	4
Cc1ccc(CNc2ccc3c(c2)OCO3)cc1	127	0	-15	-3	.	-2
O=C(COc1cccc2cccnc12)N/N=C/c1ccc(O)cc1	8	-3	99*	11	-2	0
COC(=O)c1cccc(Nc2c3c(nc4ccccc24)CCC3)c1	-10	-5	.	-6	0	4
C[C@@H]1CN([C@@H](C)CO)C(=O)c2cc(C#C[C@@H](C)O)cnc2O[C@@H]1CN(C)C(=O)Nc1ccc(F)cc1	.	15	.	.	5	-2
O=C(Cc1cccs1)N1CCN=C1SCc1ccccc1F	4	-3	99*	12	0	.
C[C@@H]1CN([C@@H](C)CO)C(=O)c2cc(NC(=O)Cc3ccccc3)ccc2O[C@H]1CN(C)C(=O)Nc1cccc2ccccc12	.	-8	.	.	0	1
COc1ccc(/C=N/NC(=O)c2ccncc2)cc1[N+](=O)[O-]	-1	5	-3	-9	3	.
CNC[C@H]1OCCCC[C@@H](C)Oc2ccc(NC(=O)c3ccncc3)cc2C(=O)N([C@@H](C)CO)C[C@H]1C	.	-3	.	.	2	-2
O=C(/C=C/c1ccccc1)NC(=S)NNC(=O)c1cnccn1	3	60*	.	6	3	-2
COc1cccc(C2CC(=O)N3CN(c4ccccc4F)CSC3=C2C#N)c1 (stereo unspecified)	9	0	-27	.	-3	4
CC(C)(C)OC(=O)NCc1ccc(CNC(=O)c2nc[nH]c2C(=O)N2CCc3ccccc3C2)cc1	35*	20	-13	-1	1	0
C[C@H]1CN([C@@H](C)CO)C(=O)Cc2cc(NS(=O)(=O)c3ccc(Cl)cc3)ccc2O[C@@H]1CN(C)S(C)(=O)=O	.	-7	.	.	1	-1
CN(C(=S)Nc1ccc(Oc2ccccc2)cc1)c1ccc(O)cc1	2	10	7	1	.	4
COc1cccc(CNC(=O)C2=Cc3cccc(OC)c3OC2)c1	4	9	96*	4	-9	-2
O=C(O)c1ccccc1SCC(=O)N1CCCCC1	28*	-12	1	1	.	.
COc1cccc(C(=O)Nc2nc(-c3ccccc3)c(-c3ccccc3)o2)c1	3	5	0	6	10	.
O=C(Nc1c(F)cc(F)cc1Br)c1cc(-c2ccc(O)cc2)on1	-1	6	99*	2	4	3
CC(C)C(=O)N1CCC2(CC1)Oc1ccc(F)cc1C(=O)C21CC(c2ccc(Cl)cc2)=NO1 (stereo unspecified)	25*	-1	-2	-1	2	-1

Compound activity deposited in PubChem BioAssay by several laboratories.
